Activity calls are given as the source filed them. Rule for the calls: active = hit-call score of the fitted dose curve at least 0.9, where 1 is the maximum; inactive = score below 0.9.
What was measured:
Conditions in all cases: mRNA level, 48 h; actives raise or lower the signal
BCL2L11 (gene 10018) = assay: LTEA_HepaRG_BCL2L11: Life Technologies and Expression Analysis (LTEA) Assay for Bcl-2 (BCL2L11) gene using HepaRG (AID 2283473)
How it was run: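 Human hepatic HepaRG cultures are treated 48 h with test chemicals (maximum 100 uM, 0.5% DMSO vehicle). Expression of BCL2L11 is measured by qRT-PCR against ACTB, GAPDH and POLR2A, with activity in either direction scored relative to vehicle.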

[1] = read-out: Apolipoprotein A-V (APOA5) gene, APOA5 (gene 116519); assay: LTEA_HepaRG_APOA5: Life Technologies and Expression Analysis (LTEA) Assay for Apolipoprotein A-V (APOA5) gene using HepaRG (AID 2283474)
How it was run: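 Concentration-response of APOA5 expression in HepaRG: eight half-log doses to 100 uM, 48 h, qRT-PCR normalized to ACTB/GAPDH/POLR2A, bidirectional fitting with 0.5% DMSO as baseline.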

[2] = read-out: Apoptosis regulator Bcl-2 (Homo sapiens) (UniProt P10415); assay: LTEA_HepaRG_BCL2: Life Technologies and Expression Analysis (LTEA) Assay for Bcl-2 gene using HepaRG (AID 2283475);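 note: BCL2 transcript by TaqMan qRT-PCR normalised to ACTB GAPDH and POLR2A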
How it was run: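 Expression change of BCL2 mRNA in HepaRG after 48 h dosing, quantified by TaqMan qRT-PCR against three endogenous controls. Concentration-response used eight points up to 100 uM, vehicle 0.5% DMSO.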

[3] = read-out: Bcl-2 (BID) gene, BID (gene 637); assay: LTEA_HepaRG_BID: Life Technologies and Expression Analysis (LTEA) Assay for Bcl-2 (BID) gene using HepaRG (AID 2283476)
How it was run: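 Gain or loss of BID expression is fitted relative to 0.5% DMSO vehicle. Human HepaRG liver cells received a 48 h chemical exposure over an eight-point concentration range.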

[4] = read-out: Cytochrome P450 (CYP24A1), CYP24A1 (gene 1591); assay: LTEA_HepaRG_CYP24A1: Life Technologies and Expression Analysis (LTEA) Assay for Cytochrome P450 (CYP24A1) using HepaRG (AID 2283478)
How it was run: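 Gene expression of CYP24A1 by TaqMan qRT-PCR in HepaRG after 48 h treatment, highest concentration 100 uM; activity fitted in both directions relative to DMSO vehicle.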

[5] = read-out: Cytochrome P450 (CYP1A2), CYP1A2 (gene 1544); assay: LTEA_HepaRG_CYP1A2: Life Technologies and Expression Analysis (LTEA) Assay for Cytochrome P450 (CYP1A2) using HepaRG (AID 2283479)
How it was run: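 In duplicate wells, HepaRG cultures maintained in 0.5% DMSO were treated 48 h across an 8-point, half-log series topping at 100 uM; phenobarbital (1 mM) served as induction control. Expression was read by qRT-PCR.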

[6] = read-out: cysteine-aspartic acid protease (CASP8), CASP8 (gene 841); assay: LTEA_HepaRG_CASP8: Life Technologies and Expression Analysis (LTEA) Assay for cysteine-aspartic acid protease (CASP8) using HepaRG (AID 2283480)
How it was run: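 Differentiated HepaRG cells in serum-free induction medium, 48 h exposure, eight-point half-log series from 100 uM in 0.5% DMSO, duplicates. CASP8 mRNA by qRT-PCR, normalized to ACTB, GAPDH, POLR2A; bidirectional fit versus DMSO.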

[7] = read-out: Cytochrome P450 (CYP2B6), CYP2B6 (gene 1555); assay: LTEA_HepaRG_CYP2B6: Life Technologies and Expression Analysis (LTEA) Assay for Cytochrome P450 (CYP2B6) using HepaRG (AID 2283481)
How it was run: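 Human HepaRG, 48 h dosing, 0.5% DMSO vehicle, top dose 100 uM. CYP2B6 transcript by qRT-PCR, housekeeping-normalized, bidirectional curve fit.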

[8] = read-out: Cytochrome P450 2C19 (Homo sapiens) (UniProt P33261); assay: LTEA_HepaRG_CYP2C19: Life Technologies and Expression Analysis (LTEA) Assay for CYP2C19 using HepaRG (AID 2283482)
How it was run: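 Endpoint: CYP2C19 mRNA change, bidirectional fit vs 0.5% DMSO. Cells: HepaRG, 48 h exposure, eight-point series topping at 100 uM. Quantitation: qRT-PCR normalized to ACTB, GAPDH, POLR2A.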

CYP2C8 (gene 1558) = assay: LTEA_HepaRG_CYP2C8: Life Technologies and Expression Analysis (LTEA) Assay for CYP2C8 using HepaRG (AID 2283483)
How it was run: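 Differentiated HepaRG cells in serum-free induction medium exposed 48 h in duplicate to 8 half-log concentrations from 100 uM in 0.5% DMSO. CYP2C8 mRNA by qRT-PCR normalized to ACTB, GAPDH, POLR2A; bidirectional fit versus DMSO.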

CYP2C9 (gene 1559) = assay: LTEA_HepaRG_CYP2C9: Life Technologies and Expression Analysis (LTEA) Assay for CYP2C9 using HepaRG (AID 2283484)
How it was run: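 Differentiated human HepaRG cells in serum-free induction medium were exposed 48 h to chemicals in 8-point half-log series from 100 uM (0.5% DMSO), in duplicate. CYP2C9 mRNA was measured by qRT-PCR, normalized to ACTB/GAPDH/POLR2A, with bidirectional fitting versus DMSO.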

CYP4A11 (gene 1579) = assay: LTEA_HepaRG_CYP4A11: Life Technologies and Expression Analysis (LTEA) Assay for CYP4A11 using HepaRG (AID 2283486)
How it was run: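 Human hepatic HepaRG cultures receive duplicate 48 h exposures across a concentration-response series topping at 100 uM. Expression changes in CYP4A11 are measured by qRT-PCR relative to DMSO controls.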

[9] = read-out: Cytochrome P450 3A4 (Homo sapiens) (UniProt P08684); assay: LTEA_HepaRG_CYP3A4: Life Technologies and Expression Analysis (LTEA) Assay for CYP3A4 using HepaRG (AID 2283487)
How it was run: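 HepaRG, 48 h exposure, 8-pt CRC from 100 uM (half-log), 0.5% DMSO, duplicates; serum-free induction medium. Readout: CYP3A4 mRNA, qRT-PCR, ACTB/GAPDH/POLR2A normalization. Bidirectional fit vs DMSO.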

[10] = read-out: DNA damage-inducible transcript 3 (DDIT3), DDIT3 (gene 1649); assay: LTEA_HepaRG_DDIT3: Life Technologies and Expression Analysis (LTEA) Assay for DNA damage-inducible transcript 3 (DDIT3) using HepaRG (AID 2283488)
How it was run: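 Changes in DDIT3 transcript, in either direction relative to 0.5% DMSO vehicle, were quantified by TaqMan qRT-PCR after 48 h chemical exposure of HepaRG cells at 8 concentrations, maximum 100 uM.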

[11] = read-out: Cytochrome P450 3A7 (Homo sapiens) (UniProt P24462); assay: LTEA_HepaRG_CYP3A7: Life Technologies and Expression Analysis (LTEA) Assay for CYP3A7 using HepaRG (AID 2283492)
How it was run: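 qRT-PCR of CYP3A7 in HepaRG lysates after 48 h treatment; concentration-response (8 points, max 100 uM) analysed bidirectionally relative to 0.5% DMSO controls.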

Caspase-3 (Homo sapiens) = Caspase-3 (Homo sapiens) (UniProt P42574); assay: LTEA_HepaRG_CASP3: Life Technologies and Expression Analysis (LTEA) Assay for cysteine-aspartic acid protease (CASP3) using HepaRG (AID 2283477)
How it was run: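 Transcript-level assay: CASP3 mRNA in human HepaRG after 48 h treatment, eight half-log concentrations from 100 uM in 0.5% DMSO, quantified by qRT-PCR.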

[12] = read-out: Pro-epidermal growth factor (Homo sapiens) (UniProt P01133); assay: LTEA_HepaRG_EGF: Life Technologies and Expression Analysis (LTEA) Assay for Epidermal growth factor (EGF) using HepaRG (AID 2283489)
How it was run: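 Concentration-response mRNA assay: HepaRG cells dosed 48 h (max 100 uM, 0.5% DMSO), EGF measured by qRT-PCR and normalized to ACTB/GAPDH/POLR2A.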

[13] = read-out: Early growth response protein 1 (EGR1) transcription factor, EGR1 (gene 1958); assay: LTEA_HepaRG_EGR1: Life Technologies and Expression Analysis (LTEA) Assay for Early growth response protein 1 (EGR1) transcription factor using HepaRG (AID 2283490)
How it was run: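 Differentiated HepaRG cells in serum-free induction medium exposed 48 hours, duplicate, to 8 half-log concentrations up to 100 uM in 0.5% DMSO. EGR1 mRNA measured by TaqMan qRT-PCR, normalized to ACTB, GAPDH, POLR2A; bidirectional fit versus DMSO.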

CYP2E1 (gene 1571) = assay: LTEA_HepaRG_CYP2E1: Life Technologies and Expression Analysis (LTEA) Assay for CYP2E1 using HepaRG (AID 2283485)
How it was run: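 Differentiated HepaRG cells were treated in duplicate for 48 h with chemicals in 0.5% DMSO, from 100 uM downward in half-log dilutions. RNA was then analysed by qRT-PCR for CYP2E1 induction or loss.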

Sequence of Cytochrome P450 3A7 (Homo sapiens) (P24462 whole entry, looked up): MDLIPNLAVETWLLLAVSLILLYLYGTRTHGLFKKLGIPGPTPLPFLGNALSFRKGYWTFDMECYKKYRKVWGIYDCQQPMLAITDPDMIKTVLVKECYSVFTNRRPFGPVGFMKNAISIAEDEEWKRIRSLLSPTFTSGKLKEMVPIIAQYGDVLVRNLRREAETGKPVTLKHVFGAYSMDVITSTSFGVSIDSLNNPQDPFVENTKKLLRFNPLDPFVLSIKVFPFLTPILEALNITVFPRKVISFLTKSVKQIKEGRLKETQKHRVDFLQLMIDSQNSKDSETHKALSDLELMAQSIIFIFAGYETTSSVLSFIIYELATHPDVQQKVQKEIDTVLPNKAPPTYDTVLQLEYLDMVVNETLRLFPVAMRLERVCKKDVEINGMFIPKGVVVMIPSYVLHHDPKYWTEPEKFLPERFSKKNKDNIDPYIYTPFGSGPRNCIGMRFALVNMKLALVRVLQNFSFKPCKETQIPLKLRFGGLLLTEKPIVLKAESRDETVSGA
Sequence of Cytochrome P450 3A4 (Homo sapiens) (P08684 whole entry, looked up): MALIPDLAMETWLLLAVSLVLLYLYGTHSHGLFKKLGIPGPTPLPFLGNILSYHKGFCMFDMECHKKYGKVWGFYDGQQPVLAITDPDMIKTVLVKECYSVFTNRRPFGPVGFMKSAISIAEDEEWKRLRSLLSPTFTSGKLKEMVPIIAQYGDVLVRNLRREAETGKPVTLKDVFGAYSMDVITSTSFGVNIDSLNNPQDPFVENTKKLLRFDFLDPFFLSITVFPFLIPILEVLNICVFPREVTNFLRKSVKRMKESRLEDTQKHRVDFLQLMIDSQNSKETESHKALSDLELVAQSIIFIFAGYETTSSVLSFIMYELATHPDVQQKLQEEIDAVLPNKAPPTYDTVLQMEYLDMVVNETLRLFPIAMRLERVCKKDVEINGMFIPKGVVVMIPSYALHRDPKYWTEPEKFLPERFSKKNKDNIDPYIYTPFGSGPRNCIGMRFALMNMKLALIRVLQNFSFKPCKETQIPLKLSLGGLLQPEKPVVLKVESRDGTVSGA
Sequence of Cytochrome P450 2C19 (Homo sapiens) (P33261 whole entry, looked up): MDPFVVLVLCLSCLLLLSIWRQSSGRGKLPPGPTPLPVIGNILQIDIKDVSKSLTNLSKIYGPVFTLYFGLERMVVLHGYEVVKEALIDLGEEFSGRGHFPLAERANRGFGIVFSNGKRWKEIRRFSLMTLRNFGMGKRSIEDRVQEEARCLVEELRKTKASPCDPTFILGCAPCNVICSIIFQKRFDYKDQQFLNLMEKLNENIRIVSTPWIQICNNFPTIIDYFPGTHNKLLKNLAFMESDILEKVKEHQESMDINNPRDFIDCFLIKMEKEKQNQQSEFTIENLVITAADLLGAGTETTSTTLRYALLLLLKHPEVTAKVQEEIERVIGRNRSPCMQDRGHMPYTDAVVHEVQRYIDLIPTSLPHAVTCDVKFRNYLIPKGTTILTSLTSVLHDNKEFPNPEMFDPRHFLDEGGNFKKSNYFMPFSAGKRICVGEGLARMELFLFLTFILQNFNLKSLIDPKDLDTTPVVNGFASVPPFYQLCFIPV
Sequence of Apoptosis regulator Bcl-2 (Homo sapiens) (P10415 whole entry, looked up): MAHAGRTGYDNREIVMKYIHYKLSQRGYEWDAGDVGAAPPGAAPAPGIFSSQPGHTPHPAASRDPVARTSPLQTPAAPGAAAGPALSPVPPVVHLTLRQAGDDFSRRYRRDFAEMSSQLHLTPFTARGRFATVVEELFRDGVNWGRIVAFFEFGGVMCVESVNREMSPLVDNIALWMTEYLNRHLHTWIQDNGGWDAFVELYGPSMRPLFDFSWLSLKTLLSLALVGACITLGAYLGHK
Sequence of Caspase-3 (Homo sapiens) (P42574 whole entry, looked up): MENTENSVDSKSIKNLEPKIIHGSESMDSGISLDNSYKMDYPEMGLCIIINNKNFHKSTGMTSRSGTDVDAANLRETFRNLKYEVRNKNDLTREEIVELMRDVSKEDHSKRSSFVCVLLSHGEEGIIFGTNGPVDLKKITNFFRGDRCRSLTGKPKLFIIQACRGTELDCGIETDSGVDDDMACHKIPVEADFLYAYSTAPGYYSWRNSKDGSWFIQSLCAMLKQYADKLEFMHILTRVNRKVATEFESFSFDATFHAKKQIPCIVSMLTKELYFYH

With COCCO the outcome (BCL2L11 (gene 10018)) was “inactive”, the outcome [1] was “inactive” and the outcome [2] was “inactive”. For the same compound, the outcome [3] was “inactive”, the outcome [4] was “inactive” and the outcome [5] was “inactive”. The outcome [6] was “inactive”, the outcome [7] was “inactive” and the outcome [8] was “inactive”. For the same compound, the outcome (CYP2C8 (gene 1558)) was “inactive”, the outcome (CYP2C9 (gene 1559)) was “inactive” and the outcome (CYP4A11 (gene 1579)) was “inactive”. For the same compound, the outcome [9] was “inactive”, the outcome [10] was “inactive” and the outcome [11] was “inactive”.

COC(=O)c1ccc(I)cc1S(=O)(=O)NC(=O)Nc1nc(C)nc(OC)n1 was tested, and the outcome (BCL2L11 (gene 10018)) was “inactive”, the outcome [1] was “inactive” and the outcome [2] was “inactive”. The outcome (Caspase-3 (Homo sapiens)) was “inactive”, the outcome [4] was “inactive” and the AC50 [5] was 50 µM (active). The outcome [6] was “inactive”, the outcome [7] was “inactive” and the outcome [8] was “inactive”. The outcome (CYP2C8 (gene 1558)) was “inactive”, the outcome (CYP2C9 (gene 1559)) was “inactive” and the outcome (CYP4A11 (gene 1579)) was “inactive”. The AC50 [9] was 29.3 µM (active), the outcome [10] was “inactive” and the outcome [12] was “inactive”. For the same compound, the outcome [13] was “inactive” and the outcome [11] was “inactive”.

For CCCOC(=O)NCCCN(C)C, the outcome (BCL2L11 (gene 10018)) was “inactive”, the outcome [1] was “inactive” and the outcome [3] was “inactive”. For the same compound, the outcome (Caspase-3 (Homo sapiens)) was “inactive”, the outcome [4] was “inactive” and the outcome [5] was “inactive”. The outcome [6] was “inactive”, the outcome [7] was “inactive” and the outcome [8] was “inactive”. For the same compound, the outcome (CYP2C8 (gene 1558)) was “inactive”, the outcome (CYP2C9 (gene 1559)) was “inactive” and the outcome (CYP2E1 (gene 1571)) was “inactive”. For the same compound, the outcome (CYP4A11 (gene 1579)) was “inactive”, the outcome [9] was “inactive” and the outcome [10] was “inactive”. For the same compound, the outcome [12] was “inactive” and the outcome [11] was “inactive”.

With O=C(c1ccc(O)cc1O)c1ccc(O)cc1O the outcome (BCL2L11 (gene 10018)) was “inactive”, the outcome [1] was “inactive” and the outcome [2] was “inactive”. For the same compound, the outcome [4] was “inactive”, the outcome [5] was “inactive” and the outcome [6] was “inactive”. For the same compound, the outcome [7] was “inactive”, the outcome [8] was “inactive” and the outcome (CYP2C8 (gene 1558)) was “inactive”. For the same compound, the outcome (CYP2C9 (gene 1559)) was “inactive”, the outcome (CYP2E1 (gene 1571)) was “inactive” and the outcome (CYP4A11 (gene 1579)) was “inactive”. The outcome [9] was “inactive”, the outcome [10] was “inactive” and the outcome [12] was “inactive”. The outcome [11] was “inactive”.

With COC(=O)c1ccccc1C(=O)O the outcome (BCL2L11 (gene 10018)) was “inactive”, the outcome [1] was “inactive” and the outcome [4] was “inactive”. For the same compound, the outcome [5] was “inactive”, the outcome [6] was “inactive” and the outcome [7] was “inactive”. For the same compound, the outcome [8] was “inactive”, the outcome (CYP2C8 (gene 1558)) was “inactive” and the outcome (CYP2C9 (gene 1559)) was “inactive”. For the same compound, the outcome (CYP2E1 (gene 1571)) was “inactive”, the outcome (CYP4A11 (gene 1579)) was “inactive” and the outcome [9] was “inactive”. The outcome [10] was “inactive”, the outcome [12] was “inactive” and the outcome [11] was “inactive”.

With C=CCOC(Cn1ccnc1)c1ccc(Cl)cc1Cl (centres undefined) the AC50 (BCL2L11 (gene 10018)) was 88.6 µM (active), the outcome [4] was “inactive” and the AC50 [6] was 84 µM (active). For the same compound, the AC50 [7] was 31.6 µM (active), the AC50 [8] was 34.3 µM (active) and the AC50 (CYP2C8 (gene 1558)) was 27.2 µM (active). The AC50 (CYP2C9 (gene 1559)) was 33.1 µM (active), the AC50 (CYP2E1 (gene 1571)) was 13.1 µM (active) and the AC50 (CYP4A11 (gene 1579)) was 28.1 µM (active). The AC50 [12] was 85 µM (active).

With CSC(=O)c1cccc2nnsc12 the outcome (BCL2L11 (gene 10018)) was “inactive”, the outcome [1] was “inactive” and the outcome [4] was “inactive”. For the same compound, the outcome [5] was “inactive”, the outcome [6] was “inactive” and the outcome [7] was “inactive”. The outcome [8] was “inactive”, the outcome (CYP2C8 (gene 1558)) was “inactive” and the outcome (CYP2C9 (gene 1559)) was “inactive”. For the same compound, the outcome (CYP4A11 (gene 1579)) was “inactive”, the outcome [9] was “inactive” and the outcome [10] was “inactive”. The outcome [12] was “inactive” and the outcome [11] was “inactive”.
